PriA SSB inh = blocks PriA binding to SSB C-terminal tail | inhibition, % at 33 µM | 430,000 compounds, 0.6% hits | AlphaScreen SSBct-PriA binding, biotinylated peptide | AID 1272365; in the data active = inhibition mostly above about 37%, no sharp cut-off; inactive = mostly below about 20%;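 also: plate controls were negative control peptide for no effect and reference peptide for full effect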
GDH-TPI counter-1 = GDH-TPI coupled enzyme inhibition counter-screen | 360,000 compounds, 1.2% hits | inhibition, % at 4.8 µM | GDH-TPI coupled enzyme counterscreen, NADH absorbance; in the data active = inhibition above about 30%;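 also: 0% = DMSO wells and 100% = wells lacking the enzyme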
Mtb bLac sens = beta-lactam sensitization of Mtb H37Rv | M. tuberculosis H37Rv growth with meropenem, percent inhibition | AID 434955 | inhibition, % at 25 µM | 330,000 compounds, 0.27% hits; call rule not given here;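 also: growth measured after seven days incubation then overnight dye step; 0% = bacteria only wells and 100% = bacteria with antibiotic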
FBA Mtb inh = Mtb fructose-bisphosphate aldolase inhibition. inhibition, % at 1 µM. AID 588726. purified M. tuberculosis FBA, fluorescence read-out. 360,000 compounds, 2.3% hits. P9WQA3;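 also: 0% = vehicle and 100% = reference inhibitor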
UGM FP inh = inhibitors of M. tuberculosis UDP-galactopyranose mutase; P9WIQ1; purified UGM, fluorescence polarization probe displacement; inhibition, % at 10 µM; 320,000 compounds, 0.06% hits; in the data active = inhibition above about 10%, passing the limit was not always enough; inconclusive = no clear call, values can overlap the other calls
Rv3671c inh = Rv3671c (M. tuberculosis) protease inhibition; 320,000 compounds, 0.048% hits; AID 2606; inhibition, % at 5.96 µM; in the data active = inhibition above about 38%;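 also: extracellular domain of Rv3671c used as enzyme; 0% = enzyme with DMSO and 100% = no enzyme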
Target sequence (P9WHR9 whole entry, looked up, the tested form may be a part): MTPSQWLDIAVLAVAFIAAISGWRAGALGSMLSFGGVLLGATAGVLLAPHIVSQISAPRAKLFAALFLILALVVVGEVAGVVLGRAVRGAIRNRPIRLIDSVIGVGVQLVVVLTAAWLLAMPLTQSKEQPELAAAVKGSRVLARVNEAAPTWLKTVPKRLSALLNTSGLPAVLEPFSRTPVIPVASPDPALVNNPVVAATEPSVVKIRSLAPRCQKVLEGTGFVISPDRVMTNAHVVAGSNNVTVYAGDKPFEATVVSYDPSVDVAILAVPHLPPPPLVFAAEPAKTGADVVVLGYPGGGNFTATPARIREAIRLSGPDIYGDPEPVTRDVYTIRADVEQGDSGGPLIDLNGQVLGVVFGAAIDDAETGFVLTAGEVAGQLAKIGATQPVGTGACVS
Mtb FBA confirm = Mtb FBA inhibition, confirmed. 5,600 compounds, 78% hits. purified M. tuberculosis FBA, fluorescence read-out. shares compounds with FBA Mtb inh. inhibition, % at 1 µM;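 also: 0% = vehicle wells and 100% = reference inhibitor wells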
GDH-TPI counter-2 = inhibits GDH-TPI coupling enzymes, flagging Mtb FBA hits. shares compounds with FBA Mtb inh. AID 652141. inhibition, % at 1 µM. GDH-TPI coupled enzyme counterscreen, fluorescence. 5,600 compounds, 81% hits; in the data active = inhibition above about 10%
* marks the source's active call; other numbers are inactive results; ? = inconclusive; . = no result shown; + = active, no number. A selection: hits, their analogues and other compounds. The true share with any hit is near 3.2%. Rule as the data show it, unless noted: active = inhibition above about 27%; inactive = the rest.

SMILES	PriA SSB inh	GDH-TPI counter-1	Mtb bLac sens	FBA Mtb inh	UGM FP inh	Rv3671c inh	Mtb FBA confirm	GDH-TPI counter-2
COc1ccc2nc3c(C)n(C)ccc-3c2c1	-6	4	.	57*	.	.	73*	49*
N#Cc1nc(Cc2ccccc2)oc1NCc1cccnc1	-4	0	-3	0	2	-1	.	.
CCCCn1nc2cc(C(=O)NCc3ccc(C(F)(F)F)cc3C(F)(F)F)ccc2c1OCC	0	10	-1	22	-2	3	.	.
CCOc1cc(S(=O)(=O)NCc2ccco2)c(OCC)cc1-n1cnnn1	-5	8	-3	30*	-1	-10	63*	45*
Cc1cc(OC(C)C(=O)NCC2CCC(C(=O)O)CC2)c2c(C)c(C)c(=O)oc2c1 (stereo not drawn)	-2	10	-2	9	-2	-2	.	.
c1coc(-c2ccnc(-n3cccc3)n2)c1	-8	2	5	31*	.	5	147*	129*
Nc1c(C(=O)NCCc2ccccc2)sc2nc(N3CCOCC3)c3c(c12)CCCC3	2	16	3	82*	0	2	26	14*
S=c1[nH]nc(-c2ccccn2)n1/N=C/c1cccs1	.	7	0	-1	4	-3	.	.
COC(=O)C1=CN(Cc2cccs2)C=C(C(=O)OC)C1c1cccc(O)c1	-14	2	4	85*	0	2	94*	82*
COc1cc(-c2cc(C(=O)NCCc3ccc(S(N)(=O)=O)cc3)c3ccccc3n2)cc(OC)c1OC	-16	22	2	-2	0	3	.	.
COc1ccc2c(C)cc(=O)oc2c1C	-21	2	2	54*	-2	8	+	196*
Cc1cc(OC(C)C(=O)Nc2ccc(N3CCOCC3)cc2)cc(C)c1Cl (stereo not drawn)	5	.	.	.	.	.	.	.
CC(C)n1c(O)c(/C=C2\C=NN=C2c2ccccc2)sc1=S	.	16	99	56*	4	-7	199*	135*
Cc1cccc(CC(=O)NC[C@](C)(O)c2ccc(-c3ccccc3)cc2)c1	-17	.	.	.	.	.	.	.
Cc1ccccc1N(C(=O)c1snc(C(N)=O)c1N)C(C(=O)NCc1ccccc1)c1ccc(O)cc1 (stereo not drawn)	-1	13	-7	43*	1	-4	10	4
C[C@H]1CN([C@@H](C)CO)C(=O)c2cc(/C=C/c3ccccc3)cnc2O[C@H]1CN(C)C(=O)c1cccc(F)c1	.	3	.	64*	.	.	66*	58*
COC(=O)c1ccc(Cn2c(=O)n(Cc3cccs3)c(=O)c3ncccc32)cc1	0	.	.	.	.	.	.	.
c1ccc2c(c1)[nH]c1c(N3CCCC3)ncnc12	1	14	-9	3	0	-2	.	.
Nc1ccccc1C(=O)NCCN1CCNC1=O	0	10	-7	93*	4	-3	90*	77*
CN(C(=O)COC(=O)c1ccc(Cl)cc1N)C1CCCCC1	3	4	-9	39*	1	0	40*	32*
CCC(=O)c1ccc(/C=C/c2nc3ccccc3n2C)o1	-12	11	-1	83*	1	1	-5	-5
O=C(NCc1cccnc1)c1ccc(-c2cc3ccccc3oc2=O)cc1	0	16	1	54*	0	2	3	1
COc1ccc(NC(=O)Cn2nc3nc(N4CCOCC4)ccn3c2=O)cc1Cl	-15	.	.	.	.	.	.	.
c1cncc(CNc2cccc(-c3nc4ccccc4[nH]3)c2)c1	5	8	-2	48*	2	4	0	-3
CC(C)(C)NCc1cccn1-c1sc2c(c1C#N)CCCC2	-3	12	1	76*	-2	-3	66*	52*
SMILES	PriA SSB inh	GDH-TPI counter-1	Mtb bLac sens	FBA Mtb inh	UGM FP inh	Rv3671c inh	Mtb FBA confirm	GDH-TPI counter-2
CN(C)C[C@H]1CSCCCN1C(=O)c1ccc2ncsc2c1	-2	.	.	.	.	.	.	.
COc1ccc(C(=O)OCC(=O)N2CCCC2=O)c(OC)c1	-5	5	0	3	-2	2	.	.
CCCCC(SCC(=O)Nc1ccccc1)C(=O)O (stereo not drawn)	-6	7	-2	67*	0	4	186*	160*
CCCC(NC(=O)Cc1c(C)c2c(cc(C)c3c(C)coc32)oc1=O)C(=O)O (stereo not drawn)	5	1	4	55*	-1	4	-24	-17
[O-][n+]1c2ccccc2cc2ccccc21	-9	-16	-2	73*	-1	13	+	+
Cc1ccc(OCC(=O)NN=C/C=C/c2ccco2)c(Br)c1	-18	.	.	.	.	.	.	.
Oc1ccccc1-c1nc2c3ccccc3c3ccccc3c2[nH]1	-13	12	16	94*	2	-5	99*	90*
COc1ncccc1C(=O)NCC1CCCN1c1ccccc1 (stereo not drawn)	9	.	.	.	.	.	.	.
O=C(O)Cc1ccc(Br)cc1	0	.	.	.	.	.	.	.
Cc1nc(C(=O)NCc2cc(-c3ccco3)on2)cs1	-2	.	.	.	.	.	.	.
C[C@H]1CCc2cc(F)ccc2N1C(=O)C1(c2cc(-c3cccs3)on2)CC1	3	.	.	.	.	.	.	.
COc1ccc(NC(=O)CN(C)C(=O)c2cc(-c3ccc(OC)cc3)nc3ccccc23)cc1	-10	19	78	35*	3	-25	49*	36*
Cc1cccc(C=NNC(=O)Cn2nc(C)cc2C)n1	-4	.	.	.	.	.	.	.
COc1ccc(CCS(=O)(=O)Nc2ccc3c(c2)CN(C(=O)C2CC2)CC3)cc1	7	.	.	.	.	.	.	.
Nc1ccc2c(c1)[nH]c(=O)c1ccccc12	0	5	.	69*	.	.	3	3
N#C/C(=C\c1ccncc1)c1nc2ccccc2o1	-7	6	-2	10	0	2	.	.
Cc1ccc2nc(-c3ccc(NC(=O)COC(=O)c4ccc([N+](=O)[O-])o4)cc3)sc2c1	-13	9	100	20	0	0	.	.
CC[C@@H](C)[C@H](NC(=O)CNC(=O)Cc1c(C)c2c(cc(C)c3c(C)coc32)oc1=O)C(=O)O	-1	12	1	82*	-2	-5	50*	35*
C[C@@H](C(=O)N1CCN(c2ccc(C(F)(F)F)cn2)CC1)n1nc(-c2ccc(F)cc2)ccc1=O	8	.	.	.	.	.	.	.
CC(=NNC(=O)c1sc(NS(=O)(=O)c2ccccc2)nc1C)c1sc(N)nc1C	11	.	.	.	.	.	.	.
